Results on one compound are retold here after ChEMBL document CHEMBL1961873, “Compounds: GSK PKIS; Assays: Nanosyn kinase panel” (2012).

Assay [1] deals with Protein kinase C gamma type (Homo sapiens) (UniProt P05129). As to conditions: at 1 µM.
Assay [2] addresses T1, Protein kinase C iota type (Homo sapiens) (UniProt P41743).
T1 sequence (whole entry): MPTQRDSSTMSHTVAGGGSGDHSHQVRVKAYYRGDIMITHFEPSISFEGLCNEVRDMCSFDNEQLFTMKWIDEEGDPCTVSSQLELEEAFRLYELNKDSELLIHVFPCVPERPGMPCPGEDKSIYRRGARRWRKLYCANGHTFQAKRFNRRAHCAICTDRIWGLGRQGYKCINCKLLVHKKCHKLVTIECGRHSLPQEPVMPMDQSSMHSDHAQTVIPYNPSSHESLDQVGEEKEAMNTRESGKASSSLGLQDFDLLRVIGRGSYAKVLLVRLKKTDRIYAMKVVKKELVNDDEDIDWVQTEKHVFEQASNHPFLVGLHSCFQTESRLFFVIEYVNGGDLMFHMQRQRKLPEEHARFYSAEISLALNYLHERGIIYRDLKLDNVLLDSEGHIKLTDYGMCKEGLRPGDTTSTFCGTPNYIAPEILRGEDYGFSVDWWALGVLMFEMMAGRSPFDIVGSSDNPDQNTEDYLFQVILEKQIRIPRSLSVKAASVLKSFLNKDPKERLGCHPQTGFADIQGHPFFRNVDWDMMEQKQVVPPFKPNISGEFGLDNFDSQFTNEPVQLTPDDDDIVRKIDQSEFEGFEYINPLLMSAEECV
As to conditions: at 0.1 µM.

For assay [3], the target named is T1, Protein kinase C iota type (Homo sapiens). As to conditions: at 1 µM.
The target in assay [4] is Protein kinase C theta type (Homo sapiens) (UniProt Q04759). The note with it: at 0.1 µM.
Sequence of Protein kinase C theta type (Homo sapiens) (Q04759 whole entry, looked up): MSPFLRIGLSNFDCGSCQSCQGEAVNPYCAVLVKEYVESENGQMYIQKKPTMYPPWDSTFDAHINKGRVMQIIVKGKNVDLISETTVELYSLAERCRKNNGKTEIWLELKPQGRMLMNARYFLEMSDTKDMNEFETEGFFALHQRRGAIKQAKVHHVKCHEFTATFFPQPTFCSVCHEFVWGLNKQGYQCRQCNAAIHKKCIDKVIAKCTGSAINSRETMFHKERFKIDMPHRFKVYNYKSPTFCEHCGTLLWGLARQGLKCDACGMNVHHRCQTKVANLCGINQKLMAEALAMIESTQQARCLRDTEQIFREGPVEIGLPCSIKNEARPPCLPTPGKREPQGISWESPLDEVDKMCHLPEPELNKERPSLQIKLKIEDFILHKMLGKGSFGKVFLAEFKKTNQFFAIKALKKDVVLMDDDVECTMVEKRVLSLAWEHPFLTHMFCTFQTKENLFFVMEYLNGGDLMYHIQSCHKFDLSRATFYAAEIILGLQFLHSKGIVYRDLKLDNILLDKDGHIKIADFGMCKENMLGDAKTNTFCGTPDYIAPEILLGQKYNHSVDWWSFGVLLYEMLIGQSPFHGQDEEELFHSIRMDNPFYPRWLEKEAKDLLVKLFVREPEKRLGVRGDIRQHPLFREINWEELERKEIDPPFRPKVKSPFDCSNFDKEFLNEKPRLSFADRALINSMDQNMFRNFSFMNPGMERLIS
Assay [5] shares this target. The note with it: at 1 µM.
In assay [6] the target is Protein kinase C beta type (Homo sapiens) (UniProt P05771). The note with it: at 0.1 µM.
Sequence of Protein kinase C beta type (Homo sapiens) (P05771 2-671 limits assumed): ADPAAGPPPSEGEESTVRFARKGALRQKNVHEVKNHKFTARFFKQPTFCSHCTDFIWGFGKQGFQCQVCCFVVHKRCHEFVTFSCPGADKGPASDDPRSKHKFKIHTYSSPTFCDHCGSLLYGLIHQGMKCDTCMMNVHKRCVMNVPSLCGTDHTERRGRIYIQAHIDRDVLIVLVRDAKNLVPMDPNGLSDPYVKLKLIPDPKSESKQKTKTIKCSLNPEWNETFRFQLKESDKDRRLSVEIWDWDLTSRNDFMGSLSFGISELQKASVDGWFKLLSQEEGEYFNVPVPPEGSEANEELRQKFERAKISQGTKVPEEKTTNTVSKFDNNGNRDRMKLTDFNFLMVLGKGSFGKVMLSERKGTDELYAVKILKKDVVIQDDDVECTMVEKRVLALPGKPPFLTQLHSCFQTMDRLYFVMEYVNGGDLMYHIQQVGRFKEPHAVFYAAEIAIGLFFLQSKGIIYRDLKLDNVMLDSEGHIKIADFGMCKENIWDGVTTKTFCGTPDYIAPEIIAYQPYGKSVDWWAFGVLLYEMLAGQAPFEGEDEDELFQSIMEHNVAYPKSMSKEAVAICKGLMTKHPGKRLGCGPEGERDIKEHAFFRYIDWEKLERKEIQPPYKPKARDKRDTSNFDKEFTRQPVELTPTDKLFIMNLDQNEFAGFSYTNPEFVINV
The target is the same in assay [7]. The note with it: at 1 µM.
In assay [8] the target is T2, Serine/threonine-protein kinase D1 (Homo sapiens) (UniProt Q15139).
T2 sequence (whole entry): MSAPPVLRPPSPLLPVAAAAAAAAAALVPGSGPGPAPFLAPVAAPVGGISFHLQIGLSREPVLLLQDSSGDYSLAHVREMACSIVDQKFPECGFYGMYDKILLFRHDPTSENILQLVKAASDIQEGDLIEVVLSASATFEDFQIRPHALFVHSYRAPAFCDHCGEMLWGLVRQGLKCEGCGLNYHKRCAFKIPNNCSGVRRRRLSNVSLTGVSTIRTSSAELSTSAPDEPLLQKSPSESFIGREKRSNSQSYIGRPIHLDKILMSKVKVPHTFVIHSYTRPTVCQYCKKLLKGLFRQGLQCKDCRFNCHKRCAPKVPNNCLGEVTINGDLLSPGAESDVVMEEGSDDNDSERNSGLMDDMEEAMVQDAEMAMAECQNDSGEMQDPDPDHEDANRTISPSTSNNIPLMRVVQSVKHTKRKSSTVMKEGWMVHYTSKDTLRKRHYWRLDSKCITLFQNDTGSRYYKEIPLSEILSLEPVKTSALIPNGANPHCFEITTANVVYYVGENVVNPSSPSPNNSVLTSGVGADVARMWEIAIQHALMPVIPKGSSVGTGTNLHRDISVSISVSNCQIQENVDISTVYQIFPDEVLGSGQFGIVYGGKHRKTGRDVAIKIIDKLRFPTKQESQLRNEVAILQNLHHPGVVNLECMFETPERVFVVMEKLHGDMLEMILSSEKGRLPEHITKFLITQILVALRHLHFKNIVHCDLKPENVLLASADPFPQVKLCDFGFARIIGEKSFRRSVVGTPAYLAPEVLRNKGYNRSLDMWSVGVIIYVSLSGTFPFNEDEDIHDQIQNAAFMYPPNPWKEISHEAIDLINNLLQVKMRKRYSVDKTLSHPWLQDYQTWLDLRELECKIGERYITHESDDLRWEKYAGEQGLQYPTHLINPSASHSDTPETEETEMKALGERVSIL
The note with it: at 0.1 µM.

Assay [9] has as its target T2, Serine/threonine-protein kinase D1 (Homo sapiens). The note with it: at 1 µM.
The target in assay [10] is T3, Serine/threonine-protein kinase D2 (Homo sapiens) (UniProt Q9BZL6).
T3 sequence (whole entry): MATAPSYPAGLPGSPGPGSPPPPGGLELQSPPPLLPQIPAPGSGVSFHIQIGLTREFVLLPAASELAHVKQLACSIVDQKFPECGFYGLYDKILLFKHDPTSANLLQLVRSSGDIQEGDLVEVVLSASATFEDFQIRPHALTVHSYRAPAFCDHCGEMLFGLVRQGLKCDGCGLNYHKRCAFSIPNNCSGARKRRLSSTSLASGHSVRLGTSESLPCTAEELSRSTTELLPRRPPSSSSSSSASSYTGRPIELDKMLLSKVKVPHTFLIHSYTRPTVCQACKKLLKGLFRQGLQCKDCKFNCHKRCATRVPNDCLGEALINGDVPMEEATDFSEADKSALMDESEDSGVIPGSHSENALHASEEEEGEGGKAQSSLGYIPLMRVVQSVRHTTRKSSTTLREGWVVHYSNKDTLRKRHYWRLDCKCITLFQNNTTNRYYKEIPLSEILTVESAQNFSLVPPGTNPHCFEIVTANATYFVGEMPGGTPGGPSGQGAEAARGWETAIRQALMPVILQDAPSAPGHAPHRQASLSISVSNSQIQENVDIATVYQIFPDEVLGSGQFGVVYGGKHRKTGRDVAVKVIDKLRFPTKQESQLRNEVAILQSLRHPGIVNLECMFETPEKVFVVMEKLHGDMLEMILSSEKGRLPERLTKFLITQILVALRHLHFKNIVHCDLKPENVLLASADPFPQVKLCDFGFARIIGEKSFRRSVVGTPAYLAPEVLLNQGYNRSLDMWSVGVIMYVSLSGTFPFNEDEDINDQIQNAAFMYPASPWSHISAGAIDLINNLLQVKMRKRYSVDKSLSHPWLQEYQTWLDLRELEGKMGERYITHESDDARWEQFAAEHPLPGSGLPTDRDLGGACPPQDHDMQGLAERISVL
The note with it: at 0.1 µM.

For assay [11], the target named is T3, Serine/threonine-protein kinase D2 (Homo sapiens). The note with it: at 1 µM.
Assay [12] addresses T4, Serine/threonine-protein kinase D3 (Homo sapiens) (UniProt O94806).
T4 sequence (whole entry): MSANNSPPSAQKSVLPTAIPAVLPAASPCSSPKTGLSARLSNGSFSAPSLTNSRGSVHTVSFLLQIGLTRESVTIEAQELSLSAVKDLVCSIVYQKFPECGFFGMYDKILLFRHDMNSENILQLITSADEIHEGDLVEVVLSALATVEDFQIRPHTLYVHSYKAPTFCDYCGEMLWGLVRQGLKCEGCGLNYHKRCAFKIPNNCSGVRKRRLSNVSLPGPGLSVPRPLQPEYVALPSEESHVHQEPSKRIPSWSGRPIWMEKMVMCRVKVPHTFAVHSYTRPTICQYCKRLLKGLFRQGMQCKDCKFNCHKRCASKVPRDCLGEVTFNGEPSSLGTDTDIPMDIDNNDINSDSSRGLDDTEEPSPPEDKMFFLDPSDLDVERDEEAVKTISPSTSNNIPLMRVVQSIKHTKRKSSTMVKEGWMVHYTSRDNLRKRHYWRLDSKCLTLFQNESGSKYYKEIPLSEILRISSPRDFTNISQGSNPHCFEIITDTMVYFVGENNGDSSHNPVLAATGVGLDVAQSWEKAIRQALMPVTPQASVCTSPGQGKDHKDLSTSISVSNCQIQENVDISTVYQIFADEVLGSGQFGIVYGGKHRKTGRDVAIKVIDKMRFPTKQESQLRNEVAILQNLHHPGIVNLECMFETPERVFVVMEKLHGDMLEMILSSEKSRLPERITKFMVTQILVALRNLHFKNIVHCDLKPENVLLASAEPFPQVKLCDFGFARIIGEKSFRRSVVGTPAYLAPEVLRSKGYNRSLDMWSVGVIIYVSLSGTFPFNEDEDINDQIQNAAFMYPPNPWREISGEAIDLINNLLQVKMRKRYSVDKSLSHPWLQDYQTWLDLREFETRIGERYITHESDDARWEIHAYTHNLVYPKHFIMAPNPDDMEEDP
As to conditions: at 0.1 µM.

The target in assay [13] is T4, Serine/threonine-protein kinase D3 (Homo sapiens). The note with it: at 1 µM.
Assay [14] deals with T5, cGMP-dependent protein kinase 1 (Homo sapiens) (UniProt Q13976).
T5 sequence (whole entry): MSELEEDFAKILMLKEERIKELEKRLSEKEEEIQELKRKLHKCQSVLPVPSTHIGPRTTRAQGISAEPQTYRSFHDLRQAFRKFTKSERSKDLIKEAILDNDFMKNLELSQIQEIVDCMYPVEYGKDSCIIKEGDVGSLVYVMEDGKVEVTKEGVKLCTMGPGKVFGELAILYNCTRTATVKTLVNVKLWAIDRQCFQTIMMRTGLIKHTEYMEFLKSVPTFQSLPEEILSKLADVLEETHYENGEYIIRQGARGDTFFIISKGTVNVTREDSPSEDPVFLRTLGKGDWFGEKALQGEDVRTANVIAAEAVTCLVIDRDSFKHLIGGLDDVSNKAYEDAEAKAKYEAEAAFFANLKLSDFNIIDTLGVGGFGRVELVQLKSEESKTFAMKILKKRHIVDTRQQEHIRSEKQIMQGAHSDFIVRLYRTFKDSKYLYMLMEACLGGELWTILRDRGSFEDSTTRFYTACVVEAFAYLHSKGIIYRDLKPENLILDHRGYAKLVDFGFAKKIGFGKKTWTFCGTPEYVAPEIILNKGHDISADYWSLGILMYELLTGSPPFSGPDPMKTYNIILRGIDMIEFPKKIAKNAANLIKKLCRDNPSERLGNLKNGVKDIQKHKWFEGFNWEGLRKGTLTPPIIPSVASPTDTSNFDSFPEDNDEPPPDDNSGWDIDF
The note with it: at 0.1 µM.

Assay [15] has as its target T5, cGMP-dependent protein kinase 1 (Homo sapiens). The note with it: at 1 µM.
For assay [16], the target named is T6, cGMP-dependent protein kinase 2 (Homo sapiens) (UniProt Q13237).
T6 sequence (whole entry): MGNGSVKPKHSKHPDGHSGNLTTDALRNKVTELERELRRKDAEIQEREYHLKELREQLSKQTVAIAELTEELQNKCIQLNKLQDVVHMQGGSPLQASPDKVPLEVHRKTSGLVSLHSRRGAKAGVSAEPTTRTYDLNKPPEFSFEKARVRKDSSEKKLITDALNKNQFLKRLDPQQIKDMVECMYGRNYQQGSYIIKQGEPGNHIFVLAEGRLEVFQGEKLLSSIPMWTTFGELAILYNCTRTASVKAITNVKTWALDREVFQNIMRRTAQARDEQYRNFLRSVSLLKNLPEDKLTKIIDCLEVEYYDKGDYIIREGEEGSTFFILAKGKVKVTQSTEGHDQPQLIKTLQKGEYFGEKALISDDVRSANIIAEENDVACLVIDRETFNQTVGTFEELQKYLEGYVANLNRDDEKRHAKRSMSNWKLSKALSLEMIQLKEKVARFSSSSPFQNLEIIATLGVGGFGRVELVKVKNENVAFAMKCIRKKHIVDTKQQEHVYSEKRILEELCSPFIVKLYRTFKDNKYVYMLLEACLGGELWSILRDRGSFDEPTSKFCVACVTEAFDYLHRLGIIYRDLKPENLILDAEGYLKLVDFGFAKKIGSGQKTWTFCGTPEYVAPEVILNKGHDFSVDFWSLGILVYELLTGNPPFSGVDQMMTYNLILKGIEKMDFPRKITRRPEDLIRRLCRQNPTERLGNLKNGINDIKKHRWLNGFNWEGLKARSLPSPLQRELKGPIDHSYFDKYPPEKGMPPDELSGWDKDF
As to conditions: at 0.1 µM.

Assay [17] has as its target T6, cGMP-dependent protein kinase 2 (Homo sapiens). As to conditions: at 1 µM.
For assay [18], the target named is T7, cAMP-dependent protein kinase catalytic subunit PRKX (Homo sapiens) (UniProt P51817).
T7 sequence (whole entry): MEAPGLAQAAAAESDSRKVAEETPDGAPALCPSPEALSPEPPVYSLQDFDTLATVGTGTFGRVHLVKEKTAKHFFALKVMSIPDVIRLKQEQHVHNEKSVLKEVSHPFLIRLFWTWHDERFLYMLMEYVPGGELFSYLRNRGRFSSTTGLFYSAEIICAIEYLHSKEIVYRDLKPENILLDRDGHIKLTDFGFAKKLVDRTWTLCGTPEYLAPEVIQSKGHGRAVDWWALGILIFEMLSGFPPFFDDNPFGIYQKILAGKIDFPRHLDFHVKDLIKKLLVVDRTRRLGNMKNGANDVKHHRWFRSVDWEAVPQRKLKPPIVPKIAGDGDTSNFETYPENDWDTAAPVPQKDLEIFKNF
The note with it: at 0.1 µM.

Assay [19] deals with T7, cAMP-dependent protein kinase catalytic subunit PRKX (Homo sapiens). The note with it: at 1 µM.
Assay [20] addresses Rho-associated protein kinase 1 (Homo sapiens) (UniProt Q13464). As to conditions: at 0.1 µM.

Sequence of Rho-associated protein kinase 1 (Homo sapiens) (Q13464 2-1354 limits assumed): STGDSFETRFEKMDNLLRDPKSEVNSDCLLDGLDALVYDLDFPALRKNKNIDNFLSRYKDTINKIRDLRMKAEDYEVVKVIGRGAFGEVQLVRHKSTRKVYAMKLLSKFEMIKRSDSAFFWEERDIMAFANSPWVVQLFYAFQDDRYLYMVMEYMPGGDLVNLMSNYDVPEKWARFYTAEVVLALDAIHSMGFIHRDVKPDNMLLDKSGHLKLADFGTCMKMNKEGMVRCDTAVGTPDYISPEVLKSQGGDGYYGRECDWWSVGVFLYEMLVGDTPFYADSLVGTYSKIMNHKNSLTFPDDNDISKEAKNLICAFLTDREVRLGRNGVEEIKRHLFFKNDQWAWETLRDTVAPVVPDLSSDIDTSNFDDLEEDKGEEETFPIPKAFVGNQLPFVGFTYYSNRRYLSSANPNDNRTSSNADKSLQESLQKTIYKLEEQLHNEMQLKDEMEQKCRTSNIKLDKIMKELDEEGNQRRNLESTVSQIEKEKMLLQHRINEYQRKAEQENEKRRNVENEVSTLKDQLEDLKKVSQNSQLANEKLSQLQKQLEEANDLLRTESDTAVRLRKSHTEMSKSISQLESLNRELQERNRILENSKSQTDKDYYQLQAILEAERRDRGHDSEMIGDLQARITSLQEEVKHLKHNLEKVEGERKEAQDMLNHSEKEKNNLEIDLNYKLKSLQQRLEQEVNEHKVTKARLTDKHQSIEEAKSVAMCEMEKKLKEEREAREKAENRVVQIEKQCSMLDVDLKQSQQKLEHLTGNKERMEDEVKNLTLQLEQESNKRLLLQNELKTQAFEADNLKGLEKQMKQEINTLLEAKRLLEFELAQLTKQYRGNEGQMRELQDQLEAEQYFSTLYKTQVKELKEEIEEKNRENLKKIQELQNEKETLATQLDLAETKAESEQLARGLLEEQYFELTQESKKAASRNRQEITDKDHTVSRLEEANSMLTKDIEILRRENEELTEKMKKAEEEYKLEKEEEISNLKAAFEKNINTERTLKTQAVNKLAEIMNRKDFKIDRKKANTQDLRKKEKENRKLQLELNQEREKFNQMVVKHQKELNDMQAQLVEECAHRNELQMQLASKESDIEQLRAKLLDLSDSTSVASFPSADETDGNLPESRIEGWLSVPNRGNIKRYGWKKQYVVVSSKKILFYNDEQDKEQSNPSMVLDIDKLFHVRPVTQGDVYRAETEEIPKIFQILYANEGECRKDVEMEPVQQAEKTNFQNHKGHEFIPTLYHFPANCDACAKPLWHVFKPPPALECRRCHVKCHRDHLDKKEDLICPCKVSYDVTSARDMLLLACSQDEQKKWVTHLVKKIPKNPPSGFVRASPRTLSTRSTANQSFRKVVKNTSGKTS

As to `CCCN(CCS(C)(=O)=O)Cc1ccc(-c2ccc3ncnc(Nc4ccc(OCc5cccc(F)c5)c(Cl)c4)c3c2)o1`, the inhibition in assay [1] is 2.5%; in [2], 1.67%; in [3] it was -0.59%; in assay [4] it was 0.4%; in assay [5] it was 0.62%; in assay [6] it was 1.13%. Also, the inhibition in assay [7] came out at 2.02%; in assay [8], 1.1%; in assay [9] it was 2.52%; in assay [10], 0.95%; in assay [11], 1.95%; in assay [12] it was 1.29%. In addition, the inhibition amounted to 2.73% in assay [13]; 1.66% in assay [14]; 1.47% in assay [15]; 0.95% in assay [16]; 1.07% in assay [17]; 1.89% in [18]. Also, the inhibition in assay [19] worked out at 1.27%; in [20], 0.42%.

As usually defined, the inhibition is the drop in the measured response relative to a control, in per cent.
